BoNT-A LC inh2 – BoNT/A light chain protease inhibitors, primary screen, biochemical, flow cytometry, MLPCN library; Botulinum neurotoxin type A light chain protease (Clostridium botulinum A str. ATCC 3502); AID 588499, 2011; actives 0.17% (n = 360,000); inhibition, % at 10 µM; multiplex microsphere protease substrate cleavage; further: plate controls were buffer without enzyme for full effect and enzyme alone for no effect
BJeLR lethal – MLPCN primary cell-based screen for lethality selective to Ras in HRASV12 cells | BJeLR (HRASV12) viability, CellTiter-Glo ATP luminescence, 48 h | inhibition, % (no concentration beside the values) | actives 0.17% (n = 300,000); in the data active means inhibition above about 50%; inconclusive means no clear call, values can overlap the other calls
Bead autofluor – compound fluorescence in toxin protease inhibitor counterscreen; fluorescence intensity (concentration not given with the values); compound autofluorescence counterscreen, microsphere flow cytometry; stronger effect = higher value; actives 3.1% (n = 360,000); in the data active means fluorescence intensity above about 16000; inconclusive means no clear call, values can overlap the other calls
Anthrax LF prot – Bacillus anthracis LF protease inhibitors, primary screen, biochemical, multiplex microsphere, MLPCN library. multiplex microsphere protease cleavage assay. Lethal factor (Bacillus anthracis), P15917. AID 588501, 2011. inhibition, % at 10 µM. actives 0.12% (n = 360,000); further: plate controls were buffer without enzyme for full effect and enzyme alone for no effect
Target sequence (P15917 whole entry, looked up): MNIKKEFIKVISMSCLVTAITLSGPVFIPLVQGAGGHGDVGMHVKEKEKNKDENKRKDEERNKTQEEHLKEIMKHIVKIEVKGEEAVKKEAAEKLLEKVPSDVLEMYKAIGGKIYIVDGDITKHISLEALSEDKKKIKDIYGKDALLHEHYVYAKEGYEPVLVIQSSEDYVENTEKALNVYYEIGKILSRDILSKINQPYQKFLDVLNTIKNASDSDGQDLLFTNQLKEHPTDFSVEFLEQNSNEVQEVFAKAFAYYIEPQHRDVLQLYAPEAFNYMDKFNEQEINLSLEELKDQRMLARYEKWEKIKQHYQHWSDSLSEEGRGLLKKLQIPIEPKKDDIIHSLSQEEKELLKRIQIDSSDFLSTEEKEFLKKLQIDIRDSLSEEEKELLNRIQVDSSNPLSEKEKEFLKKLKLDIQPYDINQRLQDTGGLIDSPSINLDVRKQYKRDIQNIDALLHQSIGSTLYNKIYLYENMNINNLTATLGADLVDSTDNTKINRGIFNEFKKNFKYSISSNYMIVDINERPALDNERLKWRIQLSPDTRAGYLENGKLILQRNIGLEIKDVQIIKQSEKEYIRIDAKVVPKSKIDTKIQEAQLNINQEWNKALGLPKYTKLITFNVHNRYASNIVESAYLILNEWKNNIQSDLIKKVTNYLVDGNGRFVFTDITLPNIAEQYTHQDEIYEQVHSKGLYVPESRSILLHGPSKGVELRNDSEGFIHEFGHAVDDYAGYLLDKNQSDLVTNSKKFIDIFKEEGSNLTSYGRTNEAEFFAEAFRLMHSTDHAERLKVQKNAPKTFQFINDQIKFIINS
BoNT-F LC inh – BoNT/F light chain protease inhibitors, primary screen, biochemical, flow cytometry, MLPCN library | AID 588497, 2011 | Multiplex microsphere protease cleavage assay | Botulinum neurotoxin type F light chain protease (Clostridium botulinum) | inhibition, % at 10 µM | actives 0.22% (n = 360,000); in the data active means inhibition above about 35%, passing the limit was not always enough; inconclusive means no clear call, values can overlap the other calls; further: plate controls were buffer without enzyme for full effect and enzyme alone for no effect
3CLpro inhibitor – SARS-CoV 3CLpro protease inhibitors, primary screen, biochemical, quenched FRET. Replicase polyprotein 1ab (Severe acute respiratory syndrome coronavirus), P0C6X7. recombinant SARS-CoV 3CLpro, quenched FRET peptide cleavage. inhibition, % at 6 µM. actives 0.14% (n = 290,000); in the data active means inhibition above about 12%
The depositor's hits bear a star. Rows were chosen to be rich in hits. Some 3.6% of all compounds tested hit in one or more screens of this group. Unless noted, no stated cut-off is given here; in the data, active means inhibition above about 30%; inconclusive means no clear call, values can overlap the other calls; inactive means below that.

Results for Cc1ccc(C(=O)Nc2nnc(C3CCCCC3)s2)o1 ?
BoNT-A LC inh2: -1; BJeLR lethal: 16; Bead autofluor: 23882*; Anthrax LF prot: -4; BoNT-F LC inh: -4; 3CLpro inhibitor: -2

Results for COc1ccc(N(CC(=O)Nc2cccc(C(=O)O)c2)S(=O)(=O)c2c(C)noc2C)cc1 ?
BoNT-A LC inh2: 0; Bead autofluor: 10774; Anthrax LF prot: -5; BoNT-F LC inh: -1; 3CLpro inhibitor: 2

Results for CCn1c(SCC(=O)N2CCCC(C)C2)nnc1-c1ccco1 (stereo unspecified) ?
BoNT-A LC inh2: 2; BJeLR lethal: 1; Bead autofluor: 5653; Anthrax LF prot: 2; BoNT-F LC inh: 10; 3CLpro inhibitor: 2

What do the screens show for `CCC1Oc2ccc(C)cc2N(Cc2cccc(C)c2)C1=O` (stereo unspecified)?
BoNT-A LC inh2: inconclusive; BJeLR lethal: -1; Bead autofluor: 17288*; Anthrax LF prot: -2; BoNT-F LC inh: -7; 3CLpro inhibitor: 3

What do the screens show for `O=C(O)c1cn(Cc2ccccc2)c2ccc(Cl)cc2c1=O`?
BoNT-A LC inh2: 0; BJeLR lethal: 1; Bead autofluor: 4162; Anthrax LF prot: -1; BoNT-F LC inh: -10

How did Cc1ccc(OCCSc2nnc(-c3cccs3)n2C)cc1 do in these assays?
BoNT-A LC inh2: inconclusive; BJeLR lethal: -8; Bead autofluor: 20327*; Anthrax LF prot: 1; BoNT-F LC inh: -2; 3CLpro inhibitor: 3

Results for COc1cccc(-c2nnn(CC(=O)N3CCC(C)CC3)n2)c1 ?
BoNT-A LC inh2: -3; BJeLR lethal: 2; Bead autofluor: 3820; Anthrax LF prot: -8; BoNT-F LC inh: -7; 3CLpro inhibitor: 2

Results for COc1ccc(OC)c(S(=O)(=O)Nc2ccc(F)cc2)c1 ?
BoNT-A LC inh2: 0; BJeLR lethal: -3; Bead autofluor: 5392; Anthrax LF prot: -8; BoNT-F LC inh: -2; 3CLpro inhibitor: -7

What do the screens show for `Clc1ccc(OCc2nnc(SCc3nnc(-c4ccccc4)o3)o2)c(Cl)c1`?
BoNT-A LC inh2: -2; BJeLR lethal: 2; Bead autofluor: 17010*; Anthrax LF prot: 0; BoNT-F LC inh: -4; 3CLpro inhibitor: -4

How did COc1cc(/C=C2/N=C(c3ccccc3F)OC2=O)cc(Cl)c1OS(C)(=O)=O do in these assays?
BoNT-A LC inh2: -1; BJeLR lethal: 1; Bead autofluor: 20200*; Anthrax LF prot: -6; BoNT-F LC inh: -3; 3CLpro inhibitor: -3

What do the screens show for `O=C(Nc1ccc(S(=O)(=O)Nc2ccccn2)cc1)c1cccc(Br)c1`?
BoNT-A LC inh2: 2; BJeLR lethal: 5; Bead autofluor: 5552; Anthrax LF prot: 3; BoNT-F LC inh: 0; 3CLpro inhibitor: 8

Results for Cc1cc(C)n2nc(SCC(=O)N3CCC4(CC3)OCCO4)nc2n1 ?
BoNT-A LC inh2: 2; BJeLR lethal: 4; Bead autofluor: 19682*; Anthrax LF prot: -8; BoNT-F LC inh: 2; 3CLpro inhibitor: 2

What do the screens show for `CCOC(=O)C1=C(N)Oc2cc(C)oc(=O)c2C12C(=O)N1c3c(cccc32)C(C)CC1(C)C` (stereo unspecified)?
BoNT-A LC inh2: 1; BJeLR lethal: -22; Bead autofluor: 10460; Anthrax LF prot: 0; BoNT-F LC inh: -7; 3CLpro inhibitor: 3

Results for CCC(=O)c1ccc(OCC(O)CN2CCN(c3ccc(F)cc3)CC2)cc1 (stereo unspecified) ?
BoNT-A LC inh2: 3; BJeLR lethal: 2; Bead autofluor: 19445*; Anthrax LF prot: -2; BoNT-F LC inh: 5; 3CLpro inhibitor: -1

How did CCCN=C(N)/C(C(=O)OCC)=C(\O)c1ccc(OC)cc1 do in these assays?
BoNT-A LC inh2: 4; BJeLR lethal: 0; Bead autofluor: 21368*; Anthrax LF prot: -12; BoNT-F LC inh: 2; 3CLpro inhibitor: -4

Results for O=C(NCC(c1ccco1)N1CCCC1)c1cc2ccccc2s1 (stereo unspecified) ?
BoNT-A LC inh2: -4; Bead autofluor: 16777*; Anthrax LF prot: 6; BoNT-F LC inh: 29

How did Clc1ccc2nc(SCc3nnc(-c4ccccc4)o3)[nH]c2c1 do in these assays?
BoNT-A LC inh2: inconclusive; BJeLR lethal: 3; Bead autofluor: 23021*; Anthrax LF prot: 1; BoNT-F LC inh: -4; 3CLpro inhibitor: -1

How did CCCC(=O)Nc1sc(Cc2ccccc2)c(C)c1C(N)=O do in these assays?
BoNT-A LC inh2: 0; BJeLR lethal: -11; Bead autofluor: 4539; Anthrax LF prot: -4; BoNT-F LC inh: -10; 3CLpro inhibitor: -5

How did CC1(C)N(OCc2ccccc2)C(=O)C(=O)N(OCc2ccccc2)C1(C)C do in these assays?
BoNT-A LC inh2: inconclusive; BJeLR lethal: 6; Bead autofluor: 20720*; Anthrax LF prot: -13; BoNT-F LC inh: 8; 3CLpro inhibitor: -2

Results for CCN(CC)S(=O)(=O)c1cccc(C(=O)Nc2cccnc2)c1 ?
BoNT-A LC inh2: inconclusive; BJeLR lethal: -10; Bead autofluor: 22467*; Anthrax LF prot: -8; BoNT-F LC inh: 3; 3CLpro inhibitor: -2

How did Cc1cc(C)c(C(N)=O)c(SCC(=O)c2cc(C)c(C)cc2C)n1 do in these assays?
BoNT-A LC inh2: 0; BJeLR lethal: -1; Bead autofluor: 2489; Anthrax LF prot: 0; BoNT-F LC inh: -1; 3CLpro inhibitor: -3

What do the screens show for `CCOC(=O)CC(=O)NC1(Cc2ccc(O)cc2)CCCCC1`?
BoNT-A LC inh2: 0; BJeLR lethal: -4; Bead autofluor: 2547; Anthrax LF prot: -1; BoNT-F LC inh: 1; 3CLpro inhibitor: 1

How did CN1CCN(C(=O)CN(Cc2ccccc2)S(C)(=O)=O)CC1 do in these assays?
BoNT-A LC inh2: 0; BJeLR lethal: 3; Bead autofluor: 22469*; Anthrax LF prot: 1; BoNT-F LC inh: 0; 3CLpro inhibitor: 3

How did COc1cccc(C2/C(=C(/O)c3ccc4c(c3)CC(C)O4)C(=O)C(=O)N2CCCn2ccnc2)c1 (stereo unspecified) do in these assays?
BoNT-A LC inh2: 0; BJeLR lethal: 7; Bead autofluor: 4227; Anthrax LF prot: 2; BoNT-F LC inh: 1; 3CLpro inhibitor: -7

How did Cc1cc(-n2nnc3ccccc32)nc2ccccc12 do in these assays?
BoNT-A LC inh2: -3; BJeLR lethal: 0; Bead autofluor: 17243*; Anthrax LF prot: 0; BoNT-F LC inh: -6; 3CLpro inhibitor: -4

How did C#CCOC(=O)c1ccccc1C(=O)N(CC)CC do in these assays?
BoNT-A LC inh2: inconclusive; BJeLR lethal: 13; Bead autofluor: 17452*; Anthrax LF prot: 0; BoNT-F LC inh: -7; 3CLpro inhibitor: -5

How did CC(NC(=O)C(=O)NCCc1c[nH]c2ccccc12)c1ccccc1 (stereo unspecified) do in these assays?
BoNT-A LC inh2: 0; BJeLR lethal: -4; Bead autofluor: 3815; Anthrax LF prot: -12; BoNT-F LC inh: 0; 3CLpro inhibitor: 1

Screening data as filed in PubChem BioAssay.
